In PubChem BioAssay (NCATS):
Inconclusive results are not listed. Entries that show only a call come without a potency. Unmarked numbers belong to inactive results. The source made the active and inactive calls. Calls follow the shape of the dose curve; as a rule, active = well fitted curve in the direction sought with a large enough effect; inconclusive = small, poorly fitted or top-dose-only effect, or another doubt; inactive = no such curve, though single readings can be large; an effect the other way counts as inactive or inconclusive.

Assays:
[1] = qHTS of pediatric cancer cell lines to identify multiple opportunities for drug repurposing: Primary screen for MG 63 (6-TG R) cells (AID 1347105); also: nearly all actives have a fitted effect of over 50% in size
Method in brief: (§1)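 Cells seeded at 500-1,000 cells/well in growth media, rested 5 hours at 37 degrees C, 5% CO2, then dosed; MIPE compounds at 11-point (from 0.78 nM) and NPC at 8-point (from 0.59 nM) final concentrations. Viability by CellTiter-Glo luminescence after 48 hours.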

[2] = qHTS of pediatric cancer cell lines to identify multiple opportunities for drug repurposing: Primary screen for control Hh wild type fibroblast cells (AID 1347106); also: nearly all actives have a fitted effect of over 55% in size;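 as to activity change, negative = cytotoxic: series mostly up to about 46 µM; a drop in luminescence marks cytotoxicity and a rise apparent proliferation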
Method in brief: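 Viability after 48 h compound treatment at 37C, 500-1,000 cells/well, read as ATP luminescence with CellTiter-Glo. Primary screens used 11-point (MIPE, 0.78 nM-46 µM) or 8-point (NPC, 0.59 nM-46 µM) final concentrations; follow-up screens used 11-point dilutions.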

[3] = qHTS of pediatric cancer cell lines to identify multiple opportunities for drug repurposing: Primary screen for Rh30 cells (AID 1347107); also: nearly all actives have a fitted effect of over 75% in size; as to activity change, negative = cytotoxic: series mostly up to about 46 µM
Method in brief: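 Cells (500-1,000/well) in growth media were settled 5 h at 37 degrees C, then given compounds for 48 h. Viability was read as CellTiter-Glo luminescence. Primary runs used MIPE at 11 points (0.78 nM-46 µM) and NPC at 8 points (0.59 nM-46 µM); follow-ups used 11 points.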

[4] = qHTS of pediatric cancer cell lines to identify multiple opportunities for drug repurposing: Primary screen for Rh41 cells (AID 1347108); also: nearly all actives have a fitted effect of over 70% in size;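 as to activity change, negative = cytotoxic: series mostly up to about 46 µM; luminescence drop marks cytotoxic hits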
Method in brief: as §1
Potency is read from the fitted curve at half-maximal effect.

COc1cc(OC)cc(-c2ccc3ncc4ccc(=O)n(-c5ccc(N6CCNCC6)c(C(F)(F)F)c5)c4c3c2)c1
Potency [1]: 14.8 µM (active) | Potency [2]: 20.9 µM (active) | Potency [3]: 16.6 µM (active) | Potency [4]: 3.72 µM (active)

O=C1c2cccc(O)c2C(=O)c2c(O)cc(CO)cc21
Potency [1]: inactive | Potency [2]: inactive | Potency [3]: inactive | Potency [4]: inactive

C[C@]12C=CC(=O)N[C@@H]1CC[C@H]1[C@H]3CC[C@@H](C(=O)Nc4cc(C(F)(F)F)ccc4C(F)(F)F)[C@@]3(C)CC[C@@H]12
Potency [1]: inactive | Potency [2]: inactive | Potency [3]: inactive

Cn1cc(-c2ccc3ncc(Cc4ccc5ncccc5c4)n3n2)cn1
Potency [1]: inactive | Potency [2]: inactive | Potency [3]: inactive

O=C(O)[C@H](CC(=O)N1C[C@@H]2CCCC[C@H]2C1)Cc1ccccc1
Potency [1]: inactive | Potency [2]: inactive | Potency [3]: inactive | Potency [4]: inactive

CC(C)(C)[C@H](NC(=O)c1ccc(N)c(Cl)c1)C(=O)N1CCC[C@@H]1C(=O)N[C@H](C#N)CC(=O)O
activity change, negative = cytotoxic [1]: -25.9% [at 4.84 µM] | activity change, negative = cytotoxic [2]: -7.94% [at 4.84 µM] | activity change, negative = cytotoxic [3]: 14.6% [at 4.84 µM]

C[C@@H](Cc1cc2c(c(C(N)=O)c1)N(CCCO)CC2)NCCOc1ccccc1OCC(F)(F)F
Potency [1]: inactive | Potency [2]: inactive | Potency [3]: inactive | Potency [4]: inactive

COc1cc(OC)c(NC(=O)Nc2cc(C)on2)cc1Cl
Potency [1]: inactive | Potency [2]: inactive | Potency [3]: inactive

Cn1cc(C=CC(=O)c2cccc(F)c2)cc1C=CC(=O)NO
Potency [1]: inactive | Potency [2]: inactive | Potency [3]: inactive

CC(Cc1ccc(O)c(O)c1)(NN)C(=O)O (stereo unspecified)
Potency [1]: inactive | Potency [2]: inactive

O=[N+]([O-])c1cn2c(n1)OC[C@@H](OCc1ccc(OC(F)(F)F)cc1)C2
Potency [1]: inactive | Potency [2]: inactive | Potency [3]: inactive

O=C(Nc1nnc(-c2ccco2)o1)c1cc(-c2ccccc2)nc2ccccc12
Potency [1]: 14.8 µM (active) | Potency [2]: inactive

N#Cc1ccc(COC[C@H]2O[C@@H](n3c(NCc4ccc(Cl)c(Cl)c4)nc4c(N)ncnc43)[C@@H](O)[C@@H]2O)cc1
Potency [1]: inactive | Potency [2]: inactive

CON=C(C(=O)N[C@@H]1C(=O)N2C(C(=O)O)=C(CSC(=O)c3ccco3)CS[C@H]12)c1csc(N)n1
Potency [1]: inactive | Potency [2]: inactive | Potency [3]: inactive | Potency [4]: inactive

CCCCCCCCc1ccc(CCC(N)(CO)CO)cc1
Potency [1]: 18.7 µM (active) | Potency [2]: inactive | Potency [3]: 18.7 µM (active) | Potency [4]: 18.7 µM (active)

CC(=O)O[C@H]1C[C@@H]2CC[C@H]3[C@H]4C[C@H]([N+]5(C)CCCCC5)[C@@H](OC(C)=O)[C@@]4(C)CC[C@@H]3[C@@]2(C)C[C@H]1[N+]1(C)CCCCC1
Potency [1]: inactive | Potency [2]: inactive | Potency [3]: inactive | Potency [4]: inactive

CC(=O)OC[C@@H]1O[C@@H](n2ccc(=O)[nH]c2=O)[C@H](OC(C)=O)[C@H]1OC(C)=O
Potency [1]: inactive | Potency [2]: inactive

CCNC(=O)c1cc2c(-c3cc(OCCN4CCCC4)c(Cl)cc3Cl)nc(N)nc2s1
Potency [1]: 14.8 µM (active) | Potency [2]: inactive | Potency [3]: inactive

O=c1ccn([C@@H]2O[C@H](CO)[C@H](O)[C@@H]2F)c(=O)[nH]1
Potency [1]: inactive

OCCNC1CCCc2c1[nH]c1ccc(-c3ccccc3)cc21 (stereo unspecified)
Potency [1]: inactive | Potency [2]: inactive

Cc1onc(-c2ccccc2)c1C(=O)N[C@@H]1C(=O)N2[C@@H](C(=O)O)C(C)(C)S[C@@H]12
Potency [1]: inactive | Potency [2]: inactive | Potency [3]: inactive

Nc1cccc2c1C(=O)N(C1CCC(=O)NC1=O)C2=O (stereo unspecified)
Potency [1]: inactive | Potency [2]: inactive | Potency [3]: inactive

CC1(C)CC(O)CC(C)(C)N1[O]
Potency [1]: inactive | Potency [2]: inactive | Potency [3]: inactive | Potency [4]: inactive

COC1=C(OC)C(=O)C(CC=C(C)CCC=C(C)CCC=C(C)CCC=C(C)CCC=C(C)CCC=C(C)CCC=C(C)CCC=C(C)CCC=C(C)CCC=C(C)C)=C(C)C1=O
Potency [1]: inactive | Potency [2]: inactive | Potency [3]: inactive | Potency [4]: inactive

O=c1c(O)c(-c2ccc(O)c(O)c2)oc2cc(O)ccc12
Potency [1]: inactive

CCn1c(=O)c2c(nc(C=Cc3ccc(OC)c(OC)c3)n2C)n(CC)c1=O
Potency [1]: inactive | Potency [2]: inactive | Potency [3]: inactive

CCCCCCCCCCCCc1ccc(S(=O)(=O)Nc2nncs2)cc1
Potency [1]: inactive | Potency [2]: inactive | Potency [3]: inactive

CC(C)(O)[C@H]1CC[C@@](C)([C@H]2[C@@H](O)C[C@@]3(C)[C@@H]4C[C@H](O[C@@H]5O[C@H](CO)[C@@H](O)[C@H](O)[C@@H]5O)[C@H]5C(C)(C)[C@@H](O[C@@H]6OC[C@@H](O)[C@H](O)[C@@H]6O)CC[C@@]56C[C@@]46CC[C@]23C)O1
Potency [1]: inactive | Potency [2]: inactive | Potency [3]: inactive

N=c1ccn2c(n1)O[C@H]1[C@@H](O)[C@@H](CO)O[C@H]12
Potency [1]: inactive | Potency [2]: inactive

N[C@H]1CN(c2c(F)cc3c(=O)c(C(=O)O)cn(C4C[C@@H]4F)c3c2Cl)CC12CC2 (stereo partly specified)
Potency [1]: inactive | Potency [2]: inactive | Potency [3]: inactive

N#Cc1cc(NC(=O)Nc2nnc(-c3ccncc3)s2)ccc1-c1cn[nH]c1
Potency [1]: inactive | Potency [2]: inactive | Potency [3]: inactive

NC(=O)c1ncn([C@@H]2O[C@H](CO)[C@@H](O)[C@@H]2O)c1O
Potency [1]: inactive | Potency [2]: inactive | Potency [3]: inactive | Potency [4]: inactive

C#C[C@]1(O)CC[C@@H]2[C@@H]3CCC4=CC(=O)CC[C@@H]4[C@H]3CC[C@@]21CC
Potency [1]: inactive | Potency [2]: inactive

CCCNS(=O)(=O)Nc1ncnc(OCCOc2ncc(Br)cn2)c1-c1ccc(Br)cc1
Potency [1]: inactive | Potency [2]: inactive | Potency [3]: inactive
